Experimental data taken from the supplement of paper PMC9694430.
Counter-ions that a name gives are not always drawn.

What was measured:
Experiment in all cases: thermal shift delta Tm vs DMSO control; higher = stronger stabilization (binding)
Conditions in all cases: 12.5 µM; protein concentration 2 µM
LOC_OS01G01410-cb001 = tested on: LOC_OS01G01410-cb001
Outline: (§1)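 Purified, E. coli-expressed rice kinase domain constructs were tested by differential scanning fluorimetry in 96-well plates: 19.5 μl of 2 μM kinase in 100 mM potassium phosphate pH 7.5, 150 mM NaCl, 10% glycerol, 5 × SYPRO Orange, plus compound in DMSO. Fluorescence was read from 25°C to 95°C at 0.05°C/s. Melting temperatures came from Boltzmann fits, and the shift is the triplicate mean relative to protein with DMSO alone.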

LOC_OS01G02750-cb003 = tested on: LOC_OS01G02750-cb003
Outline: as §1

LOC_OS01G10900-cb004 = tested on: LOC_OS01G10900-cb004
Outline: as §1

LOC_OS01G13800-cb001 = tested on: LOC_OS01G13800-cb001
Outline: as §1

LOC_OS01G14860-cb001 = tested on: LOC_OS01G14860-cb001
Outline: as §1

LOC_OS01G21960-cb002 = tested on: LOC_OS01G21960-cb002
Outline: as §1

LOC_OS01G39600-cb002 = tested on: LOC_OS01G39600-cb002
Outline: as §1

LOC_OS01G48390-cb002 = tested on: LOC_OS01G48390-cb002
Outline: as §1

LOC_OS01G51400-cb002 = tested on: LOC_OS01G51400-cb002
Outline: as §1

LOC_OS01G52050-cb004 = tested on: T1, LOC_OS01G52050-cb004
T1 sequence (whole entry): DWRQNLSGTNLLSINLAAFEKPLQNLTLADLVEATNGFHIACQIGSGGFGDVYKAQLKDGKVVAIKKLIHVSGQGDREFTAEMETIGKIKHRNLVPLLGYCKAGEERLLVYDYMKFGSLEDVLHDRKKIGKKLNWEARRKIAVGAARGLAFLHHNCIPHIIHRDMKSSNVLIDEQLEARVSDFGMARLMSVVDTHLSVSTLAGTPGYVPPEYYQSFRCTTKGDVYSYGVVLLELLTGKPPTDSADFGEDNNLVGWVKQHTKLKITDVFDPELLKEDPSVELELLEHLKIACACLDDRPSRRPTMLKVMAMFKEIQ
Outline: as §1

LOC_OS01G57100-cb003 = tested on: LOC_OS01G57100-cb003
Outline: as §1

LOC_OS01G60330-cb001 = tested on: LOC_OS01G60330-cb001
Outline: as §1

LOC_OS01G60700-cb002 = tested on: LOC_OS01G60700-cb002
Outline: as §1

LOC_OS01G63280-cb003 = tested on: LOC_OS01G63280-cb003
Outline: as §1

LOC_OS01G67340-cb003 = tested on: LOC_OS01G67340-cb003
Outline: as §1

LOC_OS01G70970-cb002 = tested on: LOC_OS01G70970-cb002
Outline: as §1

LOC_OS02G07810-cb001 = tested on: LOC_OS02G07810-cb001
Outline: as §1

LOC_OS02G08530-cb003 = tested on: LOC_OS02G08530-cb003
Outline: as §1

LOC_OS02G14120-cb001 = tested on: LOC_OS02G14120-cb001
Outline: as §1

LOC_OS02G17970-cb001 = tested on: LOC_OS02G17970-cb001
Outline: as §1

| Structure (SMILES) | thermal shift delta Tm (LOC_OS01G01410-cb001) [°C] | thermal shift delta Tm (LOC_OS01G02750-cb003) [°C] | thermal shift delta Tm (LOC_OS01G10900-cb004) [°C] | thermal shift delta Tm (LOC_OS01G13800-cb001) [°C] | thermal shift delta Tm (LOC_OS01G14860-cb001) [°C] | thermal shift delta Tm (LOC_OS01G21960-cb002) [°C] | thermal shift delta Tm (LOC_OS01G39600-cb002) [°C] | thermal shift delta Tm (LOC_OS01G48390-cb002) [°C] | thermal shift delta Tm (LOC_OS01G51400-cb002) [°C] | thermal shift delta Tm (LOC_OS01G52050-cb004) [°C] | thermal shift delta Tm (LOC_OS01G57100-cb003) [°C] | thermal shift delta Tm (LOC_OS01G60330-cb001) [°C] | thermal shift delta Tm (LOC_OS01G60700-cb002) [°C] | thermal shift delta Tm (LOC_OS01G63280-cb003) [°C] | thermal shift delta Tm (LOC_OS01G67340-cb003) [°C] | thermal shift delta Tm (LOC_OS01G70970-cb002) [°C] | thermal shift delta Tm (LOC_OS02G07810-cb001) [°C] | thermal shift delta Tm (LOC_OS02G08530-cb003) [°C] | thermal shift delta Tm (LOC_OS02G14120-cb001) [°C] | thermal shift delta Tm (LOC_OS02G17970-cb001) [°C] |
| --- | --- | --- | --- | --- | --- | --- | --- | --- | --- | --- | --- | --- | --- | --- | --- | --- | --- | --- | --- | --- |
| Cc1ccc2nc(NCCN)c3ncc(C)n3c2c1 | 0.42 | 0.41 | 1.16 | 0.4 | 0.19 | 0.57 | -0.24 | 1.79 | 0.09 | 0.5 | 0.95 | 0.28 | 0.64 | 0.27 | 0.55 | 0.33 | 0.4 | 0.92 | 0.86 | 0.51 |
| CC(=O)Nc1nc(C)c(-c2ccc(Cl)c(S(=O)(=O)NCCO)c2)s1 | 0.98 | 1.63 | 1.52 | 0.63 | 0.16 | 1.07 | -0.18 | 0.24 | 0.16 | 0.93 | 1.34 | 1.21 | 0.76 | 0.53 | 0.18 | 0.09 | 1.61 | 0.77 | 1.19 | 0.97 |
| COc1ccc(-c2ccc3c(N4CCOCC4)nc(N4C[C@@H](C)O[C@@H](C)C4)nc3n2)cc1CO | 0.64 | 0.68 | 0.83 | -0.38 | 0.08 | -0.07 | -0.02 | -0.04 | -0.03 | 0.27 | 0.55 | 0.67 | 0.28 | -0.12 | -0.53 | -0.02 | 0.61 | 0.4 | -0.18 | 0.46 |
| Cc1nc(N)sc1-c1ccnc(Nc2ccc(N3CCOCC3)cc2)n1 | 5.75 | 10.4 | 1.74 | 0.29 | 2.6 | 2.06 | 3.24 | 2.34 | 0.68 | 6.52 | 1.88 | 3.15 | 0.88 | 0.17 | -0.01 | 1.58 | 0.79 | 2.22 | 8.9 | -0.16 |
| O=C(O)c1ccc(Nc2ncc3c(n2)-c2ccc(Cl)cc2C(c2c(F)cccc2F)=NC3)cc1 | 1.36 | -0.24 | -0.28 | 0.41 | 0.03 | -0.02 | 0.1 | 0.02 | -0.16 | 0.07 | 0.51 | 0.82 | 0.64 | -0.31 | -0.46 | 0.46 | 0.3 | 0.39 | 0.88 | 0.07 |
| OC1CCC(Oc2cccc3cnc(Nc4ccc5nc[nH]c5c4)nc23)CC1 (stereo not given) | 5.55 | 6.21 | 1.42 | 0.31 | 7.5 | 4.16 | 10.3 | 5.98 | 1.07 | 3.63 | 1.84 | 13.9 | -0.02 | 4.52 | 5.84 | 8.36 | -0.24 | 4.55 | 11.4 | 0.06 |
| C[C@@H](Oc1cc(-c2cnn(C3CCNCC3)c2)cnc1N)c1c(Cl)ccc(F)c1Cl | 2.96 | 1.71 | 1.58 | -0.59 | 0.41 | -0.27 | 0.93 | 5.62 | 0.05 | 4.57 | 2.74 | 1.69 | 0.88 | 0.44 | 1.69 | 1.7 | 0.08 | 0.54 | 10.6 | 0.54 |
| O=C(Nc1cccc(Cl)c1)Nc1ncc(CCNc2ncnc3ccsc23)s1 [SNS-314 Mesylate] | 3.62 | 3.42 | 2.72 | 0.91 | 2.61 | 2.26 | 2.71 | 1.79 | 0.41 | 4.19 | 2.62 | 3.98 | 1.44 | 2.76 | 0.53 | 1.48 | 2.27 | 2.1 | 4.25 | 1.27 |
| OC(c1cc(-c2ccc(Cl)cc2)nc2ccccc12)C1CCCCN1 (stereo not given) [Vacquinol-1] | 0.1 | 1.71 | 0.31 | 1.34 | 0.11 | 1.18 | -0.2 | 0.86 | 0.34 | 0.54 | 2.48 | 1.32 | 1.39 | 0.78 | 1.06 | 0.39 | 0.67 | 0.72 | 0.39 | 0.79 |
| CNC(=O)Nc1ccc(-c2nc(N3CC4CCC(C3)O4)c3cnn(C4CCC5(CC4)OCCO5)c3n2)cc1 | 0.49 | 1.08 | 0.69 | 0.32 | 0.37 | 1.21 | -0.16 | 0.79 | 0.4 | 0.38 | 2.76 | 1.5 | 0.99 | 0.45 | 0.98 | 0.28 | 1.7 | 1.49 | 1.03 | 0.84 |
| COc1ncc(-c2ccc3nccc(-c4ccnnc4)c3c2)cc1NS(=O)(=O)c1ccc(F)cc1F | 1.94 | 1.21 | 0.23 | 0.27 | 1.9 | 1.2 | 3.65 | 0.45 | 0.55 | 1.09 | 2.01 | 0.36 | 1.17 | 0.66 | 1.24 | 0.34 | 1.43 | 0.74 | 0.78 | 1.75 |
| CCc1cnn2c(NCc3ccc[n+]([O-])c3)cc(N3CCCC[C@H]3CCO)nc12 | 0.61 | 2.64 | 0.06 | 0.02 | 3.51 | 0.49 | -0.18 | 0.7 | 0.2 | 0.32 | 1.62 | 1.64 | 0.78 | 0.34 | -0.24 | 0.27 | 1.17 | 0.89 | 0.57 | 0.96 |
| Cc1cc(CN2CCN(c3c(Br)cnc4nc(-c5ccc(N6CCN(C)CC6)cc5)[nH]c34)CC2)no1 | 4.15 | 1.45 | 1.57 | 0.82 | 0.83 | 2.01 | 4.92 | 3.13 | 0.84 | 0.67 | 0.54 | 3.22 | 0.17 | 0.23 | 1.36 | 1.3 | 0.7 | 0.33 | 4.66 | 0.14 |
